Test results taken from PubChem BioAssay (Tox21).
“And” between values parts separate entries of the source, which are not always exact repeats. Identical values can stand only once. Records with an inconclusive call do not appear. Where a structure was tested more than once in an assay, its records may differ in their call. The source made the active and inactive calls. The call rests on the fitted dose curve; in most records, active means well fitted curve in the direction sought with a large enough effect in the repeat runs; inconclusive means weak or mixed curves; inactive means no such curve, though single readings can be large; an effect the other way counts as inactive or inconclusive.

Columns and labels:
[1] = Caspase-3/7 induction in HepG2 cells by small molecules, qHTS assay (AID 1346978); further: nearly all actives have a fitted effect of over 15% in size; further: potency means the concentration at half of the fitted maximal effect
Procedure, shortened: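 Wild-type HepG2 cells, 2,000/well, settled 5 hr at 37 C and 5% CO2, then compound-treated for 17 hr; caspase-3/7 activity read by luminescent Caspase-Glo 3/7 after 30 min at room temperature.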

[2] = Caspase-3/7 induction in CHO-K1 cells by small molecules, qHTS cell viability counter screen (AID 1346979); further: nearly all actives have a fitted effect of over 35% in size; further: potency means the concentration at half of the fitted maximal effect
Procedure, shortened: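 CHO-K1 wt, 1,500 cells/well; 5hr pre-incubation 37C/5% CO2; compound pin transfer (DMSO); 16hr exposure; CellTiter-Fluor added, 1hr, fluorescence read.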

[3] = Caspase-3/7 induction in CHO-K1 cells by small molecules, qHTS assay (AID 1346980); further: nearly all actives have a fitted effect of over 15% in size; further: potency means the concentration at half of the fitted maximal effect
Procedure, shortened: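 Wild-type CHO-K1 cells exposed to compounds for 17hr at 37 C, 5% CO2. Caspase-3/7 activity then measured by Caspase-Glo 3/7 luminescence after 30min at room temperature.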

[4] = Caspase-3/7 induction in HepG2 cells by small molecules, qHTS cell viability counter screen (AID 1346981); further: series mostly up to about 92 µM; nearly all actives have a fitted effect of over 30% in size
Procedure, shortened: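 CellTiter-Fluor fluorescence measured viability in the same wells used for Caspase-Glo 3/7. HepG2 (wild type) at 2,000 cells/well were pre-incubated 5 hr, dosed, and given reagent at 16 hr, with 1 hr further at 37C.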

[5] = target: Nuclear receptor subfamily 1 group I member 2 (Homo sapiens) (UniProt O75469); assay: Human pregnane X receptor (PXR) small molecule agonists, qHTS assay (AID 1346982); further: nearly all actives have a fitted effect of over 35% in size; further: potency means the concentration at half of the fitted maximal effect
Procedure, shortened: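 Agonist mode: luminescence from ONE-Glo after 24 h compound exposure at 37C in HepG2 cells carrying hPXR-responsive CYP3A4 luciferase, plated in charcoal-stripped serum medium 5 h beforehand.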

[6] = target: Cytochrome P450 2D6 (Homo sapiens) (UniProt P10635); assay: Cytochrome P450 Family 2 Subfamily D Member 6 (CYP2D6) small molecule antagonists: luciferase reporter qHTS assay (AID 1671196); further: nearly all actives have a fitted effect of over 50% in size; further: potency means the concentration at half of the fitted maximal effect; on activity change, negative = inhibition: series mostly up to about 120 µM
Procedure, shortened: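 CYP2D6 activity was followed as luminescence from its luciferin product after a 1 h NADPH-driven reaction at room temperature. Enzyme-substrate mix and compound were pre-incubated for 10 min, and the signal was read 20 min after adding detection reagent.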

[7] = target: Nuclear receptor subfamily 1 group I member 2 (Rattus norvegicus) (UniProt Q9R1A7); assay: Rat pregnane X receptor (rPXR) activation by small molecules, qHTS assay (AID 1346983); details: rPXR luciferase reporter cells, One-Glo luminescence, 24 h; stronger effect = higher value; further: nearly all actives have a fitted effect of over 20% in size
Procedure, shortened: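 Cell-based rPXR activation assay: rPXR cells, 2,000 per well, rested 5hr at 37 C, then exposed to compounds in DMSO for 24 hr at 37 C. Luciferase activity read by One-Glo luminescence after 30 min at room temperature.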

[8] = target: Nuclear receptor subfamily 1 group I member 2 (Homo sapiens) (UniProt O75469); assay: CYP3A4 induction through human pregnane X receptor (PXR) by small molecules, qHTS assay (AID 1346984); further: nearly all actives have a fitted effect of over 40% in size
Procedure, shortened: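 Read-out is luminescence after One-Glo addition, following a 3 hr, 37C incubation with Luciferin-IPA CYP3A4 substrate (3uM final). Before that, compounds were on DPX-2 cells (HepG2 co-transfected with PXR element plus CYP3A4-promoter luciferase) for 24 hr at 37C.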

[9] = target: Nuclear receptor subfamily 1 group I member 2 (Homo sapiens) (UniProt O75469); assay: Human pregnane X receptor (PXR) activation by small molecules, qHTS assay (AID 1346985); further: nearly all actives have a fitted effect of over 40% in size
Procedure, shortened: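 DPX-2 cells (HepG2 co-transfected with a PXR response element and a CYP3A4-promoter luciferase construct) were seeded at 2,000 per well, rested 5 hr at 37C, then exposed to DMSO-dissolved compounds for 24 hr. Activation was read as luciferase luminescence.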
On the % scale 0 is the no-effect control and ±100 the full control effect.

Nuclear receptor subfamily 1 group I member 2 (Rattus norvegicus), sequence (Q9R1A7 whole entry, looked up): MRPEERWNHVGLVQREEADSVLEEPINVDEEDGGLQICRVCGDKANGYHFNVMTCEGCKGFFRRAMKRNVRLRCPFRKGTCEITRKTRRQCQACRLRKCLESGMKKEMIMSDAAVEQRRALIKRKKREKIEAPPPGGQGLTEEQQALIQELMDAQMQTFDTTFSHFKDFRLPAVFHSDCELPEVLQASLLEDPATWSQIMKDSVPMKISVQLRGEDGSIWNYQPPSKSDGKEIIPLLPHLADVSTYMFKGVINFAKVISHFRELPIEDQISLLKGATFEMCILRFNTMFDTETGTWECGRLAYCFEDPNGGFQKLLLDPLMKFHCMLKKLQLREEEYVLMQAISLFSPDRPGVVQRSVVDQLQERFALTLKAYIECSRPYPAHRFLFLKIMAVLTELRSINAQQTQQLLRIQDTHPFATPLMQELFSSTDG
Nuclear receptor subfamily 1 group I member 2 (Homo sapiens), sequence (O75469 whole entry, looked up): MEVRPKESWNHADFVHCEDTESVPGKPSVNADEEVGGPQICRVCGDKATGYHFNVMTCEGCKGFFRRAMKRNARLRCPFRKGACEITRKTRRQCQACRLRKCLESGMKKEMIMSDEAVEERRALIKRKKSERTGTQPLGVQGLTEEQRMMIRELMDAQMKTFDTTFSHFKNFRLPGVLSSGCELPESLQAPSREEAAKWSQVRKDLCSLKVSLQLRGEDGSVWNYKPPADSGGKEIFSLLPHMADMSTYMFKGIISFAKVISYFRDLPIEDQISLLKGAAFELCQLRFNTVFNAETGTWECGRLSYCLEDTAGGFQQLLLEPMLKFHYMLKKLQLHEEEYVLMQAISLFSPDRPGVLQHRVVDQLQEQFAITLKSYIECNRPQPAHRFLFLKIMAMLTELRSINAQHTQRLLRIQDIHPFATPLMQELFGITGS
Cytochrome P450 2D6 (Homo sapiens), sequence (P10635 whole entry, looked up): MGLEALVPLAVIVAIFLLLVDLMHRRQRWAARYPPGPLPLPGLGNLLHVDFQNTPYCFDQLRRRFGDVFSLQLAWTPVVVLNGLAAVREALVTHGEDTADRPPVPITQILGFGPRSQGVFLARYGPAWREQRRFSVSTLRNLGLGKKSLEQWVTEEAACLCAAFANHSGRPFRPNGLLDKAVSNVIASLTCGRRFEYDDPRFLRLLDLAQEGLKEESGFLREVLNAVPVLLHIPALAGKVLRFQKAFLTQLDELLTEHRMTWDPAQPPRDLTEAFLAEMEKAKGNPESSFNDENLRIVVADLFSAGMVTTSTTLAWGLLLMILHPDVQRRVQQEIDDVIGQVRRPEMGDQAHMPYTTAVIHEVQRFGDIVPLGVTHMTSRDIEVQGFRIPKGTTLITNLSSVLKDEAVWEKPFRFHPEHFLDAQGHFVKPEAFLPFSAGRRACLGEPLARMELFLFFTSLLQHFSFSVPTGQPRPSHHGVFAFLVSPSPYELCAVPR

CCn1cc(C(=O)O)c(=O)c2cc3c(cc21)OCO3
inactive: Potency [1] | Potency [2] | Potency [3] | Potency [4] | Potency [5] | Potency [6]

COC(=O)CCCCC(=O)OC
inactive: Potency [1] | Potency [2] | Potency [3] | Potency [4] | Potency [5]

Cc1cc(C)cc(O)c1
12.2 µM (active) and inactive: Potency [1]
inactive: Potency [3] | Potency [5]
1.73 µM (active) and inactive: Potency [2]

OB(O)O
inactive: Potency [1] | Potency [2] | Potency [3] | Potency [5] | max activation [7] -0.586% | Potency [8] | outcome [9] | Potency [6]

CCCOC(=O)NCCCN(C)C
inactive: Potency [1] | Potency [2] | Potency [3] | Potency [5]
inactive and 35.6 µM (active): Potency [6]

Cc1cccc(C)c1[N+](=O)[O-]
inactive: Potency [1] | Potency [2] | Potency [3] | Potency [4] | Potency [5] | Potency [6]

Cc1ccncc1
inactive: Potency [1] | Potency [2] | Potency [3] | Potency [5]

O=[N+]([O-])c1cc(C(F)(F)F)ccc1Cl
inactive: Potency [1] | Potency [2] | Potency [3] | Potency [5]

CO[Si](CCCNCCN)(OC)OC
inactive: Potency [1] | Potency [6]
5.53 µM (active) and inactive: Potency [2]
13.9 µM (active) and inactive: Potency [5]
27.7 µM (active) and inactive: Potency [3]

CCc1cccc(O)c1
inactive: Potency [1] | Potency [2] | Potency [3] | Potency [4] | Potency [5] | Potency [6]

O=C(Cl)c1ccc(C(=O)Cl)cc1
inactive: Potency [1] | Potency [2] | Potency [3] | Potency [4] | Potency [5]

O=C1OC(=O)c2c(Cl)c(Cl)c(Cl)c(Cl)c21
inactive: Potency [1] | Potency [2] | Potency [3] | Potency [4] | Potency [5] | Potency [6]

NC(N)=S
inactive: Potency [1] | Potency [2] | Potency [3] | Potency [4] | Potency [5]

CC(=O)OC[C@H]1O[C@@](COC(C)=O)(O[C@H]2O[C@H](COC(C)=O)[C@@H](OC(C)=O)[C@H](OC(C)=O)[C@H]2OC(C)=O)[C@@H](OC(C)=O)[C@@H]1OC(C)=O
inactive: Potency [1] | Potency [2] | Potency [3] | Potency [4] | Potency [5] | max activation [7] -1.94% | Potency [8] | outcome [9] | Potency [6]

COc1c2ccoc2cc2oc(=O)ccc12
active: Potency [5] 55.7 µM and 21.7 µM
inactive: Potency [1] | Potency [2] | Potency [3] | Potency [4]
4.08 µM (active) and inactive: Potency [6]

CC[N+](CC)(CC(=O)Nc1c(C)cccc1C)Cc1ccccc1
inactive: Potency [1] | Potency [2] | Potency [3] | Potency [4]
11.2 nM (active) and inactive: Potency [6]

CC1(C)C(=O)N(Cl)C(=O)N1Cl
inactive: Potency [1] | Potency [2] | Potency [3] | Potency [4] | Potency [5] | Potency [6]

C=C(C)CC(C)(C)C
inactive: Potency [1] | Potency [2] | Potency [3] | Potency [4] | Potency [5]

Cc1ncc(CO)c(CO)c1O
inactive: Potency [1] | Potency [2] | Potency [3] | Potency [5] | Potency [6]

Cc1ccc([N+](=O)[O-])cc1N
inactive: Potency [1] | Potency [2] | Potency [3] | Potency [4] | Potency [5]

Cc1ccc(C)c(S(=O)(=O)O)c1
inactive: Potency [1] | Potency [2] | Potency [3] | Potency [4] | Potency [5]
64.4 µM (active) and inactive: Potency [6]

CCCCCCCCCCCC(=O)N(C)CC(=O)O
active: Potency [5] 59.2 µM
inactive: Potency [1] | Potency [2] | Potency [3] | Potency [4] | activation [5] -3.89% [at 8.39 µM] | activity change, negative = inhibition [6] -25.2% [at 10.5 µM]

CC(=O)OCc1ccc2c(c1)OCO2
inactive: Potency [1] | Potency [2] | Potency [3] | Potency [4] | Potency [5] | Potency [6]

CC1=CC(=O)CC(C)(C)C1
62.9 µM (active) and inactive: Potency [5]
inactive: Potency [1] | Potency [2] | Potency [3] | Potency [6]

O=C(c1ccccc1)c1ccc(O)c(O)c1O
inactive: Potency [1] | Potency [3]
active: Potency [2] 69.1 µM and 61.1 µM | Potency [5] 54.9 µM

O=c1n(CCCN2CCN(c3cccc(Cl)c3)CC2)nc2ccccn12
inactive: Potency [1] | Potency [2] | Potency [3] | Potency [4] | max activation [7] -1.08%

CC(C)(C)NC[C@H](O)COc1nsnc1N1CCOCC1
inactive: Potency [1] | Potency [2] | Potency [3] | Potency [4]

NC(=O)c1ncn([C@@H]2O[C@H](CO)[C@@H](O)[C@H]2O)n1
9.1 µM (active) and inactive: Potency [5]
inactive: Potency [1] | Potency [2] | Potency [3]

COc1c(Cl)ccc(Cl)c1C(=O)O
inactive: Potency [1] | Potency [2] | Potency [3] | Potency [4] | Potency [5] | Potency [6]

CCOC(=O)CC(=O)OCC
inactive: Potency [1] | Potency [2] | Potency [3] | Potency [5]

CCc1cccc(CC)c1N
inactive: Potency [1] | Potency [2] | Potency [3] | Potency [5] | Potency [6]

C=CC(C)(C)C
inactive: Potency [1] | Potency [2] | Potency [3] | Potency [4] | Potency [5] | Potency [6]
